{"source": "PubChem BioAssay (Tox21)", "note": "Inconclusive results are not listed. The source made the active and inactive calls. The call rests on the fitted dose curve. On the % scale 0 is the no-effect control and ±100 the full control effect.", "data": [{"molecular_target": "Progesterone receptor (Homo sapiens) (UniProt P06401)", "sequence (P06401 whole entry, looked up)": "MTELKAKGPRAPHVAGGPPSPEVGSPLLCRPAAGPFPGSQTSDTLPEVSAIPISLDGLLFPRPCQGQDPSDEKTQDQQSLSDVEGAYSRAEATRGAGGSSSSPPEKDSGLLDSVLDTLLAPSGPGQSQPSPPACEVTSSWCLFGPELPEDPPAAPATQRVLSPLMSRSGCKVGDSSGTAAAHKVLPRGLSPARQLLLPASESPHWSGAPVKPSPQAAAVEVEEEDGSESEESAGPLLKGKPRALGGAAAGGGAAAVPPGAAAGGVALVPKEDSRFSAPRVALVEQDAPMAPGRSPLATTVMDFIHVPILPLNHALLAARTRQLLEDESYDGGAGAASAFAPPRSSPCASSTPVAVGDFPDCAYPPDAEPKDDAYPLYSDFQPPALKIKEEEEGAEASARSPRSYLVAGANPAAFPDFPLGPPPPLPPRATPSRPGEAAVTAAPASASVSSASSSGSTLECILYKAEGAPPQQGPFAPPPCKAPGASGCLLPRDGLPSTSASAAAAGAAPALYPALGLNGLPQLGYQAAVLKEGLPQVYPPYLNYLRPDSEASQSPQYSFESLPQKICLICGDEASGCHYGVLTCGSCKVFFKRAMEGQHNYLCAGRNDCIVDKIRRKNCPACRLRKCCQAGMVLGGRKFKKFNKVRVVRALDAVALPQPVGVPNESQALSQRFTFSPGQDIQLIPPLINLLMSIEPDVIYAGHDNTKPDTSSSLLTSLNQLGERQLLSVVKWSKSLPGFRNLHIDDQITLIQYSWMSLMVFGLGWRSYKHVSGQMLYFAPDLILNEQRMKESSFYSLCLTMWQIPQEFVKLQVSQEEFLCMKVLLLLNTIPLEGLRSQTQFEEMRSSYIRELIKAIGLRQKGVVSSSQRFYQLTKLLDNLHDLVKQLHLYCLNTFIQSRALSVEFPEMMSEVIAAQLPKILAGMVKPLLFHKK", "assay": "qHTS assay to identify small molecule agonists of the progesterone receptor (PR) signaling pathway (AID 1346784); further: nearly all actives have a fitted effect of over 30% in size", "settings": "PR-UAS-bla HEK293T, beta-lactamase FRET ratio, 16 h; series mostly up to 92.4 µM; activation: at the top concentration", "source_text": "U.S. Tox21 Program National Center for Advancing Translational Sciences [NCATS] NIH Chemical Genomics Center [NCGC] U.S. Environmental Protection Agency [EPA] National Institutes of Environmental Health Sciences [NIEHS] National Toxicology Program [NTP] U.S. Food and Drug Administration [FDA] […] Endocrine disrupting chemicals (EDCs) and their interactions with steroid hormone receptors like PR causes disruption of normal endocrine function. To identify the compounds that activate PR signaling, a PR-UAS-bla GripTite cell line i.e. PR-UAS-bla HEK 293T (Invitrogen, Carlsbad, CA, USA) containing a beta-lactamase reporter gene under the control of an Upstream Activator Sequence (UAS) was used to screen Tox21 10K compound library.\nTox21 Assay Protocol Summary: PR-UAS-bla HEK 293T cells were dispensed at 3,000 cells/5 uL of assay medium containing 2% charcoal stripped FBS per well into black wall/clear-bottom 1536-well plates using a Multidrop Combi (ThermoFisher Scientific, Waltham, MA) dispenser. After the assay plates were incubated at a 37C and 5% CO2 for 6hr, 23 nL of compounds dissolved in DMSO, positive controls or DMSO only was transferred to the assay plate by a Pintool station (Kalypsys, San Diego, CA). The plates were incubated at 37C and 5% CO2 for 16hr. Then 1 uL of LiveBLAzer B/G FRET substrate was added using a BioRAPTR FRD (Flying Reagent Dispenser, Aurora Discovery, San Diego, CA). After the plates were incubated at room temperature for 2 hours, fluorescence intensity was measured by an Envision plate reader (PerkinElmer, Shelton, CT).", "values": [{"smiles": "COc1cc2c(cc1OC)[C@@H]1CC(=O)[C@@H](CC(C)C)CN1CC2", "activation": "-5.19% [at 42.5 µM] (inactive)"}, {"smiles": "CC(C)CC(C)CC(C)CC(C)COC(=O)c1ccccc1C(=O)OCC(C)CC(C)CC(C)CC(C)C", "note": "(stereo not given)", "activation": "-0.646% (inactive)"}, {"smiles": "CCCCCCOC(=O)CC", "activation": "1.25% (inactive)"}, {"smiles": "O=C(O)CCSSCCC(=O)O", "activation": "-0.202% (inactive)"}, {"smiles": "OCCCCC(O)CO", "note": "(stereo not given)", "activation": "-1.36% (inactive)"}, {"smiles": "CCC(CC)CO", "activation": "-0.318% (inactive)"}, {"smiles": "Oc1cn2c(n1)Nc1ccc(Cl)c(Cl)c1C2", "activation": "-0.586% [at 19 µM] (inactive)"}, {"smiles": "CC1=C(C(=O)O)N2C(=O)[C@@H](NC(=O)[C@H](N)c3ccc(O)cc3)[C@H]2SC1", "activation": "1.87% [at 42.5 µM] (inactive)"}, {"smiles": "CO[C@@H]1[C@@H](OC(N)=O)[C@@H](O)[C@H](Oc2ccc3c(O)c(NC(=O)c4ccc(O)c(CC=C(C)C)c4)c(=O)oc3c2C)OC1(C)C", "activation": "-3.7% [at 42.5 µM] (inactive)"}, {"smiles": "Nc1cccc(O)c1", "activation": "-4.84% (inactive)"}, {"smiles": "O=C(c1ccc(O)cc1)c1ccc(O)c(O)c1O", "activation": "-0.118% (inactive)"}, {"smiles": "NS(=O)(=O)c1ccc(NC(=O)CCC(=O)O)cc1", "activation": "0.438% [at 42.5 µM] (inactive)"}, {"smiles": "Cc1ccc(S(=O)(=O)O)c(C)c1", "activation": "3.06% (inactive)"}, {"smiles": "Cc1[nH]cnc1-c1ccc(Cl)cc1", "activation": "0.0037% [at 42.5 µM] (inactive)"}, {"smiles": "CN(C)c1ccc(C=O)cc1", "activation": "0.436% (inactive)"}, {"smiles": "COCCOCCOCCOCCO", "activation": "1.57% (inactive)"}, {"smiles": "O=C(O)c1cc(Cl)cc([N+](=O)[O-])c1Cl", "activation": "1.44% (inactive)"}, {"smiles": "COc1cc(C(=S)N2CCOCC2)cc(OC)c1OC", "activation": "0.424% [at 42.5 µM] (inactive)"}, {"smiles": "CC1(C)S[C@@H]2[C@H](N=CN3CCCCCC3)C(=O)N2[C@H]1C(=O)O", "activation": "0.2% [at 42.5 µM] (inactive)"}, {"smiles": "CC(C)C[C@H](NC(=O)CNC(=O)[C@H](Cc1ccc(O)cc1)NC(=O)[C@H](CO)NC(=O)[C@H](Cc1c[nH]c2ccccc12)NC(=O)[C@H](Cc1cnc[nH]1)NC(=O)[C@@H]1CCC(=O)N1)C(=O)N[C@@H](CCCN=C(N)N)C(=O)N1CCC[C@H]1C(=O)NCC(N)=O", "note": "(stereo in doubt)", "activation": "-4.51% [at 42.5 µM] (inactive)"}, {"smiles": "CC(C)CCCC(C)(C)O", "activation": "62.3% (inactive)"}, {"smiles": "O=C(O)Cc1cn(-c2ccccc2)nc1-c1ccc(Cl)cc1", "activation": "-2.38% [at 42.5 µM] (inactive)"}, {"smiles": "Cc1nc2n(c(=O)c1CCN1CCC(c3noc4cc(F)ccc34)CC1)CCC[C@H]2O", "activation": "-1.98% [at 19 µM] (inactive)"}, {"smiles": "CC(=O)NCc1c(I)c(NC(C)=O)c(I)c(C(=O)O)c1I", "activation": "0.365% [at 42.5 µM] (inactive)"}, {"smiles": "O=C(NCCN1CCOCC1)c1ccc(Cl)cc1", "activation": "-0.47% [at 42.5 µM] (inactive)"}, {"smiles": "C[Si](C)(C)C", "activation": "-4.24% (inactive)"}, {"smiles": "ClCCCl", "activation": "0.791% (inactive)"}, {"smiles": "COc1ccc2nc(SCc3ncc(C)c(OC)c3C)[nH]c2c1", "activation": "0.119% [at 42.5 µM] (inactive)"}, {"smiles": "O=Cc1ccc(Cl)c(Cl)c1", "activation": "0.985% (inactive)"}, {"smiles": "CCCC/C=C/C=C\\C=O", "activation": "7.03% (inactive)"}, {"smiles": "O=C1CCCC(=O)O1", "activation": "0.184% (inactive)"}, {"smiles": "c1ccc2nccnc2c1", "activation": "-1.71% (inactive)"}, {"smiles": "O=C(CCNNC(=O)c1ccncc1)NCc1ccccc1", "activation": "0.49% [at 42.5 µM] (inactive)"}, {"smiles": "CCN(CC)CC(=O)Nc1c(C)cccc1C", "activation": "0.472% [at 42.5 µM] (inactive)"}, {"smiles": "CC(=O)N[C@@H](CCC(=O)O)C(=O)O", "activation": "-0.0408% [at 42.5 µM] (inactive)"}, {"smiles": "CC(C)C(=O)OCc1cccc(OC(=O)[C@@H]2N3C(=O)[C@@H](NC(=O)Cc4ccccc4)[C@H]3SC2(C)C)c1", "activation": "1.12% [at 42.5 µM] (inactive)"}, {"smiles": "CC(C)(C)c1cc(CCC(=O)NN)cc(C(C)(C)C)c1O", "activation": "0.237% (inactive)"}, {"smiles": "CC(C)(C)NC(N)=O", "activation": "-1.82% (inactive)"}, {"smiles": "CC(=O)CCCCn1c(=O)c2c(ncn2C)n(C)c1=O", "activation": "-0.164% [at 42.5 µM] (inactive)"}, {"smiles": "O=C(NCC(O)CO)c1c(I)c(C(=O)NCC(O)CO)c(I)c(N(CCO)C(=O)CO)c1I", "note": "(stereo not given)", "activation": "-0.812% [at 42.5 µM] (inactive)"}]}]}
